Measurements as given in PubChem BioAssay (EPA / NIEHS).
Calls of active or inactive are those of the source. Rule for the calls: active = hit-call score of the fitted dose curve at least 0.9, where 1 is the maximum; inactive = score below 0.9.

Assays:
Conditions in all cases: mRNA level, 48 h; actives raise or lower the signal
[1] = read-out: Nuclear factor NF-kappa-B p105 subunit (Homo sapiens) (UniProt P19838); assay: LTEA_HepaRG_NFKB1: Life Technologies and Expression Analysis (LTEA) Assay for Nuclear Factor Kappa B Subunit 1 (NFKB1) using HepaRG (AID 2283521)
Method in brief: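 Differentiated human HepaRG cells in serum-free induction medium with 0.5% DMSO were exposed for 48 h to eight half-log concentrations, top 100 uM, in duplicate. NFKB1 mRNA measured by Fluidigm TaqMan qRT-PCR, normalised to ACTB, GAPDH and POLR2A; bidirectional fit versus DMSO.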

[2] = read-out: Protein phosphatase 2A (PPP2R4), PTPA (gene 5524); assay: LTEA_HepaRG_PPP2R4: Life Technologies and Expression Analysis (LTEA) Assay for Protein phosphatase 2A (PPP2R4) using HepaRG (AID 2283522)
Method in brief: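 Using HepaRG cultures maintained in 0.5% DMSO, chemicals are tested 48 h at up to 100 uM in duplicate. Induction or suppression of PPP2R4 mRNA, measured by qRT-PCR, is fitted bidirectionally against the vehicle baseline.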

[3] = read-out: Phosphatase and tensin (PTEN), PTEN (gene 5728); assay: LTEA_HepaRG_PTEN: Life Technologies and Expression Analysis (LTEA) Assay for Phosphatase and tensin (PTEN) using HepaRG (AID 2283523)
Method in brief: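 HepaRG, 48 h exposure, 8-pt half-log series from 100 uM top, 0.5% DMSO vehicle, duplicates. Readout: Fluidigm qRT-PCR of PTEN transcript; housekeeping normalization (ACTB, GAPDH, POLR2A). Gain or loss fitted relative to DMSO baseline.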

[4] = read-out: solute carrier (SLC22A1), SLC22A1 (gene 6580); assay: LTEA_HepaRG_SLC22A1: Life Technologies and Expression Analysis (LTEA) Assay for solute carrier (SLC22A1) using HepaRG (AID 2283524);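 for AC50: TaqMan qRT-PCR normalized to ACTB GAPDH and POLR2A housekeeping genes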
Method in brief: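 qRT-PCR readout (TaqMan, Fluidigm arrays) of SLC22A1 transcript, normalized to three housekeeping genes; bidirectional curve fit relative to 0.5% DMSO vehicle. Differentiated human HepaRG cells, 48 h chemical exposure, top concentration 100 uM, half-log steps, eight points.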

[5] = read-out: Pyruvate Dehydrogenase Kinase 4 (PDK4), PDK4 (gene 5166); assay: LTEA_HepaRG_PDK4: Life Technologies and Expression Analysis (LTEA) Assay for Pyruvate Dehydrogenase Kinase 4 (PDK4) using HepaRG (AID 2283525)
Method in brief: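 HepaRG (human liver line), 48 h chemical exposure, 8-pt half-log CRC top 100 uM, 0.5% DMSO vehicle, duplicates. Readout: TaqMan qRT-PCR of PDK4 mRNA, housekeeping-normalized; gain/loss fit relative to DMSO baseline.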

[6] = read-out: NAD(P)H dehydrogenase [quinone] 1 (NQO1), NQO1 (gene 1728); assay: LTEA_HepaRG_NQO1: Life Technologies and Expression Analysis (LTEA) Assay for NAD(P)H dehydrogenase [quinone] 1 (NQO1) using HepaRG (AID 2283526)
Method in brief: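 In this assay, gene expression is read by qRT-PCR after 48 h exposure of HepaRG cells to eight concentrations (max 100 uM, half-log) in 0.5% DMSO. Each chemical runs in duplicate, and activity is scored relative to vehicle.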

[7] = read-out: Nuclear factor erythroid 2-related factor 2 (Homo sapiens) (UniProt Q16236); assay: LTEA_HepaRG_NFE2L2: Life Technologies and Expression Analysis (LTEA) Assay for Nuclear factor erythroid 2-related factor 2 (NFE2L2) Transcription Factor using HepaRG (AID 2283527)
Method in brief: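 HepaRG, 48 h dosing, 8-pt half-log series from 100 uM in 0.5% DMSO, duplicates. Read-out: NFE2L2 mRNA by qRT-PCR (ACTB/GAPDH/POLR2A normalization). Bidirectional curve fit vs DMSO baseline.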

[8] = read-out: succinate dehydrogenase complex iron sulfur subunit B (SDHB), SDHB (gene 6390); assay: LTEA_HepaRG_SDHB: Life Technologies and Expression Analysis (LTEA) Assay for succinate dehydrogenase complex iron sulfur subunit B (SDHB) using HepaRG (AID 2283528)
Method in brief: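 HepaRG cells (~100,000/well, plated 48 h) exposed in duplicate for 48 h in serum-free induction medium to 8-point half-log series from 100 uM in 0.5% DMSO; mRNA by qRT-PCR normalised to ACTB, GAPDH, POLR2A; bidirectional fit versus DMSO.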

[9] = read-out: Signal transducer and activator of transcription 3 (Homo sapiens) (UniProt P40763); assay: LTEA_HepaRG_STAT3: Life Technologies and Expression Analysis (LTEA) Assay for Signal transducer and activator of transcription (STAT3) using HepaRG (AID 2283529)
Method in brief: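 HepaRG, 48 h exposure, 8-pt half-log series (top 100 uM), 0.5% DMSO vehicle, duplicates. Readout: STAT3 transcript by Fluidigm qRT-PCR, housekeeping-normalized; bidirectional fit vs DMSO baseline.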

[10] = read-out: solute carrier (SLCO1B1), SLCO1B1 (gene 10599); assay: LTEA_HepaRG_SLCO1B1: Life Technologies and Expression Analysis (LTEA) Assay for solute carrier (SLCO1B1) using HepaRG (AID 2283530)
Method in brief: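 Differentiated human HepaRG cells were exposed for 48 h in serum-free induction medium to eight half-log concentrations, top 100 uM, in 0.5% DMSO. SLCO1B1 mRNA was measured by qRT-PCR, normalized to ACTB, GAPDH and POLR2A, and fitted bidirectionally against DMSO.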

Measured: AC50

Sequence of Signal transducer and activator of transcription 3 (Homo sapiens) (P40763 whole entry, looked up): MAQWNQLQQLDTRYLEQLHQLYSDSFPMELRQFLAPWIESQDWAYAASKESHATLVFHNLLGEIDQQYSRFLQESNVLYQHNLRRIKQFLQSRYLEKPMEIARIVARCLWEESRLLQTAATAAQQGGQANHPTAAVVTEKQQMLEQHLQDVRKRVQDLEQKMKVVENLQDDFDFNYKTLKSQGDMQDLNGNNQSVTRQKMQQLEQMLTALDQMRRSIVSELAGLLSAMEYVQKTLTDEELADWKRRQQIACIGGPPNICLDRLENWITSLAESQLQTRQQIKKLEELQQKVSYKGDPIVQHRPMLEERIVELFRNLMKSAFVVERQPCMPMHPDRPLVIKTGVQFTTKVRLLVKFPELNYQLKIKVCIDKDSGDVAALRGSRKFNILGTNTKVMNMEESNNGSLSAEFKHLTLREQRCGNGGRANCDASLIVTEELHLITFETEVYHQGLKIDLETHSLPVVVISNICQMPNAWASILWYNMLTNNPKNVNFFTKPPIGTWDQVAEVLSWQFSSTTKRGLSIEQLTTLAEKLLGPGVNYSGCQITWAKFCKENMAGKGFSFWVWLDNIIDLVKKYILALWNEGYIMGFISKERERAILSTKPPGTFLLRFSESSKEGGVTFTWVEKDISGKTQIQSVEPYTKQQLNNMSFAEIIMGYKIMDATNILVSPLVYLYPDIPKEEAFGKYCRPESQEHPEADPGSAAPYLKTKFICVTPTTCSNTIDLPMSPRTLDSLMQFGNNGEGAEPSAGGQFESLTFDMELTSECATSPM
Sequence of Nuclear factor erythroid 2-related factor 2 (Homo sapiens) (Q16236 whole entry, looked up): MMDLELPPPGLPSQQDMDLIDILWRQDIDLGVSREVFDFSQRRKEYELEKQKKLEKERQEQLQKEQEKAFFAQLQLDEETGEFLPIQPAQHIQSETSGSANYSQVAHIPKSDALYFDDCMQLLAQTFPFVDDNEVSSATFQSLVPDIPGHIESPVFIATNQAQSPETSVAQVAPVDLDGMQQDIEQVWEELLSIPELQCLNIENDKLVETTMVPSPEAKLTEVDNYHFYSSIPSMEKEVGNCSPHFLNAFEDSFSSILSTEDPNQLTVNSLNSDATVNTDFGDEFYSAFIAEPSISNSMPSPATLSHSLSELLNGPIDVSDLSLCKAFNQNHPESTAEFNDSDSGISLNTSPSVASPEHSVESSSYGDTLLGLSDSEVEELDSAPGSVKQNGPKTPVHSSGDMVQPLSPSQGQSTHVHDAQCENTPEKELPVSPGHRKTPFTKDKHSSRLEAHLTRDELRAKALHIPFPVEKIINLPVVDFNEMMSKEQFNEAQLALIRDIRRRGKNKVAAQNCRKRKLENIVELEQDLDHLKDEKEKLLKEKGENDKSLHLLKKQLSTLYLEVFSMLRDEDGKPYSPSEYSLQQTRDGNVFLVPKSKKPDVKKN
Sequence of Nuclear factor NF-kappa-B p105 subunit (Homo sapiens) (P19838 whole entry, looked up): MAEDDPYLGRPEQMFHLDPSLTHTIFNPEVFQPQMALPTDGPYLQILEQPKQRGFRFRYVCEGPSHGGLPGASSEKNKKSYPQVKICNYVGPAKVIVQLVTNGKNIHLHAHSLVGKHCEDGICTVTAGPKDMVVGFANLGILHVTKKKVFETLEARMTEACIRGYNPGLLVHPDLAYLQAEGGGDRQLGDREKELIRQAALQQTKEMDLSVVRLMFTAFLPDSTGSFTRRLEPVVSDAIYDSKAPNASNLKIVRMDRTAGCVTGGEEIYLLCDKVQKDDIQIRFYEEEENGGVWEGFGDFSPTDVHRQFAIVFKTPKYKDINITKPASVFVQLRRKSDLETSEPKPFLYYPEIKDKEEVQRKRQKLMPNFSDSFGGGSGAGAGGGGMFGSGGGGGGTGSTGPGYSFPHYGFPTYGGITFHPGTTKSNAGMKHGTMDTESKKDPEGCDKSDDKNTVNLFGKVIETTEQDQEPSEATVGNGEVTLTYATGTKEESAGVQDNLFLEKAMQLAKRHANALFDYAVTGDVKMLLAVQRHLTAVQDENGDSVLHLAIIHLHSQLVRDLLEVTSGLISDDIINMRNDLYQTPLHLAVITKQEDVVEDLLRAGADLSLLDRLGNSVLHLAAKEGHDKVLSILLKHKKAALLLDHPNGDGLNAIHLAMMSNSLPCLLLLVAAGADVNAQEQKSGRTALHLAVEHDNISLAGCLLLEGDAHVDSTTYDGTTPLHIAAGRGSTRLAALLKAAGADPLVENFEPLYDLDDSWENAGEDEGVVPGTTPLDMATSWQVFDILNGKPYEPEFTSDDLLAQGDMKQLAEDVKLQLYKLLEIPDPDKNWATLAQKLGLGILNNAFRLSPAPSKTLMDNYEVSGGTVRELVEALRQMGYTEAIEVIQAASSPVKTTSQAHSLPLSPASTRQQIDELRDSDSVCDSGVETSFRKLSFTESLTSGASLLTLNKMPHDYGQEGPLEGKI

CC(C)Oc1cccc(NC(=O)c2ccccc2C(F)(F)F)c1
active: [5] 50 µM
inactive: all other assays above

Clc1nc(Cl)nc(Nc2ccccc2Cl)n1
not listed: [9]
inactive: all other assays above

COc1cc(OC)nc(NC(=O)NS(=O)(=O)c2ncccc2OCC(F)(F)F)n1
active: [5] 0.129 µM | [10] 9.92 µM
inactive: all other assays above

CCOc1nc(C(Cl)(Cl)Cl)ns1
active: [1] 1.72 µM | [2] 0.801 µM | [3] 1.25 µM | [4] 1.34 µM | [5] 0.95 µM | [6] 0.993 µM | [7] 1.12 µM | [9] 50 µM | [10] 1.88 µM
inactive: [8]

CCCN(CC)CC1COC2(CCC(C(C)(C)C)CC2)O1 (stereo not drawn)
not listed: [9]
inactive: all other assays above

OC(c1ccc(Cl)cc1)(c1ccc(Cl)cc1)C(Cl)(Cl)Cl
inactive: [1] | [2] | [8]
active: [3] 78.4 µM | [4] 81.9 µM | [5] 80.5 µM | [6] 93 µM | [7] 71 µM | [10] 81.6 µM

CCOC(=O)C(C)OC(=O)c1cc(Oc2ccc(C(F)(F)F)cc2Cl)ccc1[N+](=O)[O-] (stereo not drawn)
active: [5] 14.3 µM
inactive: all other assays above

COc1ccc(-c2ccccc2)cc1NNC(=O)OC(C)C
inactive: all assays above

COC(=O)c1c(C(F)F)nc(C(F)(F)F)c(C2=NCCS2)c1CC(C)C
not listed: [9]
inactive: all other assays above

N#CN=C1SCCN1Cc1ccc(Cl)nc1
not listed: [9]
inactive: all other assays above

CCN(CC)c1nc(C)cc(OP(=S)(OC)OC)n1
inactive: all assays above

O=C(Nc1ccccc1-c1ccc(Cl)cc1)c1cccnc1Cl
active: [9] 0.539 µM
inactive: all other assays above

CCCCOCN(C(=O)CCl)c1c(CC)cccc1CC
active: [5] 50 µM
not listed: [9]
inactive: all other assays above

CC1(C)C(C(=O)OC(C#N)c2cccc(Oc3ccccc3)c2)C1(C)C (stereo not drawn)
not listed: [9]
inactive: all other assays above

Nc1c(Cl)c(F)nc(OCC(=O)O)c1Cl
inactive: all assays above

CCOP(=O)(OCC)Oc1nc(Cl)c(Cl)cc1Cl
active: [2] 76.6 µM | [4] 92.2 µM | [7] 49.8 µM | [10] 93.5 µM
inactive: all other assays above

CC(C)=CC1C(C(=O)OCc2coc(Cc3ccccc3)c2)C1(C)C (stereo not drawn)
active: [5] 50 µM
inactive: all other assays above

Cc1c(COC(=O)[C@@H]2[C@H](/C=C(\Cl)C(F)(F)F)C2(C)C)cccc1-c1ccccc1
active: [1] 0.703 µM
inactive: all other assays above

Nc1c(Cl)c(Cl)nc(C(=O)O)c1Cl
inactive: all assays above

COCC(C)N(C(=O)CCl)c1c(C)csc1C (stereo not drawn)
active: [4] 73.3 µM
not listed: [9]
inactive: all other assays above

O=C(O)c1c(Cl)ccc2cc(Cl)cnc12
inactive: all assays above

CC1(C)CON(Cc2ccccc2Cl)C1=O
inactive: all assays above

CC(C)N1C(=O)c2ccccc2NS1(=O)=O
inactive: all assays above

COP(=O)(OC)O/C(C)=C/C(=O)N(C)C
not listed: [9]
inactive: all other assays above

CCNP(=S)(OC)O/C(C)=C/C(=O)OC(C)C (stereo not drawn)
active: [7] 9.92 µM
inactive: all other assays above

CCSC(=O)N1CCCCCC1
active: [1] 12.6 µM
inactive: all other assays above

CS(=O)(=O)c1cc(C(F)(F)F)ccc1C(=O)c1cnoc1C1CC1
not listed: [9]
inactive: all other assays above

N#Cc1c[nH]cc1-c1cccc2c1OC(F)(F)O2
active: [4] 40.7 µM | [5] 83.9 µM | [7] 84.7 µM | [10] 50 µM
not listed: [9]
inactive: all other assays above

CCCCC(O)(Cn1cncn1)c1ccc(Cl)cc1Cl (stereo not drawn)
inactive: [1] | [2] | [3] | [8]
active: [4] 73.6 µM | [5] 78.8 µM | [6] 50 µM | [7] 50 µM | [9] 85.9 µM | [10] 76.6 µM

N#Cc1c(Cl)cccc1Cl
inactive: all assays above

CNC(=O)N(C)c1nnc(C(C)(C)C)s1
inactive: all assays above

COC(=O)NS(=O)(=O)c1ccc(N)cc1
not listed: [9]
inactive: all other assays above

COC(=O)NC(=S)Nc1ccccc1NC(=S)NC(=O)OC
active: [7] 50 µM
inactive: all other assays above

C=C(C)CN(CC)c1c([N+](=O)[O-])cc(C(F)(F)F)cc1[N+](=O)[O-]
inactive: all assays above
